# From PubChem BioAssay (EPA / NIEHS)
# “And” between values parts separate entries of the source, which are not always exact repeats. Equal values may be shown once. Inconclusive results are not listed. The source made the active and inactive calls. How the source made its calls, unless noted: active means hit-call score of the fitted dose curve at least 0.9, where 1 is the maximum; inconclusive means response in the unintended direction; inactive means score below 0.9.
# Key:
# [1] = TOX21_p53_BLA_p2_viability: Viability Assessment in the Tox21 HCT-116 p53 Agonism Beta-lactamase Assay, Phase 2 (AID 2283591);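 further: actives lower the ATP signal meaning cytotoxicity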
# How it was run: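 HCT-116 p53-bla cells (4000/well) rested 5 h at 37C, then received compounds in DMSO (217-fold dilution) for 16 h at 37C, 5% CO2. After the CCF4 read, CellTiter-Glo was added; ATP luminescence was read after 30 min at room temperature.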
# [2] = molecular target: Cellular tumor antigen p53 (Homo sapiens) (UniProt P04637); test: TOX21_p53_BLA_p2_ratio: Tox21 HCT-116 p53 Agonism Beta-lactamase Assay, Ratio, Phase 2 (AID 2283592)
# Cellular tumor antigen p53 (Homo sapiens), sequence (P04637 whole entry, looked up): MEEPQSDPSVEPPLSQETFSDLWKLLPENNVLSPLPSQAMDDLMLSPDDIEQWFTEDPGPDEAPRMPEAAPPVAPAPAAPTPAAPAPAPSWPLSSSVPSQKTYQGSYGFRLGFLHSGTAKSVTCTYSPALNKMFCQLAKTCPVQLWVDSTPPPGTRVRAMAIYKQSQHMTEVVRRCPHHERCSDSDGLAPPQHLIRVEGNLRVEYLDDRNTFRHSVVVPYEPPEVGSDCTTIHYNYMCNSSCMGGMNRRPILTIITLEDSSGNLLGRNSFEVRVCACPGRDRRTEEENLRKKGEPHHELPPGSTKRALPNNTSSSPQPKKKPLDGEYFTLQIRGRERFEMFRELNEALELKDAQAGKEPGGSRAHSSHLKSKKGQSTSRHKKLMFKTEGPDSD
# How it was run: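 DMSO-normalized, positive-direction endpoint derived from the 460 nm/530 nm FRET ratio in HCT116 p53 beta-lactamase reporter cells exposed 16 h at 37C and loaded with CCF4-AM for 2 h.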
# [3] = TOX21_p53_BLA_p3_viability: Viability Assessment in the Tox21 HCT-116 p53 Agonism Beta-lactamase Assay, Phase 3 (AID 2283593);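 further: cells exposed to compound for 16 h before reading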
# How it was run: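 HCT-116 cells (4000/well) rested 5 h at 37C, then got DMSO compounds by pin tool (217-fold dilution) for 16 h at 37C, 5% CO2. After the bla read, CellTiter-Glo was added and luminescence read at 30 min, room temperature.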
# [4] = molecular target: Cellular tumor antigen p53 (Homo sapiens) (UniProt P04637); test: TOX21_p53_BLA_p3_ratio: Tox21 HCT-116 p53 Agonism Beta-lactamase Assay, Ratio, Phase 3 (AID 2283596)
# How it was run: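 Cells were seeded at 4000/well, rested 5 h at 37C, then dosed with DMSO compound solutions (217-fold dilution) for 16 h. CCF4-AM substrate was loaded for 2 h at room temperature, and the 460/530 nm emission ratio was fitted for gain of signal versus DMSO.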
# [5] = TOX21_p53_BLA_p4_viability: Viability Assessment in the Tox21 HCT-116 p53 Agonism Beta-lactamase Assay, Phase 4 (AID 2283597);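 further: hits lower the luminescence signal meaning cytotoxicity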
# How it was run: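 In this multiplexed secondary endpoint, HCT116 cells (4000 per well, compound at 5 h, 16 h treatment) received CellTiter-Glo after the beta-lactamase read. Luminescence after 30 min RT reflects ATP, and falling signal marks cytotoxicity.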
# [6] = TOX21_p53_BLA_p5_viability: Viability Assessment in the Tox21 HCT-116 p53 Agonism Beta-lactamase Assay, Phase 5 (AID 2283600)
# How it was run: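 Here cell health was gauged by ATP levels in wells holding 4000 cells, each treated 16 h with DMSO-delivered compounds at 217-fold dilution; reduced luminescence marked toxicity.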
# [7] = molecular target: Cellular tumor antigen p53 (Homo sapiens) (UniProt P04637); test: TOX21_p53_BLA_p4_ratio: Tox21 HCT-116 p53 Agonism Beta-lactamase Assay, Ratio, Phase 4 (AID 2283601)
# How it was run: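 HCT116 cells carrying an inducible beta-lactamase reporter were plated at 4000 cells/well, rested 5 h, then exposed to compounds in DMSO (217-fold dilution) for 16 h at 37C. CCF4-AM substrate was loaded 2 h at room temperature; 460/530 nm emission ratio scored gain-of-signal versus DMSO.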
# [8] = molecular target: PGR (gene 5241) (UniProt P06401); test: TOX21_PR_BLA_Followup_Agonist_ratio: Tox21 HEK293 Progesterone Receptor (PR) Agonism Beta-lactamase Follow-Up Assay, Ratio (AID 2283933)
# PGR (gene 5241), sequence (P06401 whole entry, looked up): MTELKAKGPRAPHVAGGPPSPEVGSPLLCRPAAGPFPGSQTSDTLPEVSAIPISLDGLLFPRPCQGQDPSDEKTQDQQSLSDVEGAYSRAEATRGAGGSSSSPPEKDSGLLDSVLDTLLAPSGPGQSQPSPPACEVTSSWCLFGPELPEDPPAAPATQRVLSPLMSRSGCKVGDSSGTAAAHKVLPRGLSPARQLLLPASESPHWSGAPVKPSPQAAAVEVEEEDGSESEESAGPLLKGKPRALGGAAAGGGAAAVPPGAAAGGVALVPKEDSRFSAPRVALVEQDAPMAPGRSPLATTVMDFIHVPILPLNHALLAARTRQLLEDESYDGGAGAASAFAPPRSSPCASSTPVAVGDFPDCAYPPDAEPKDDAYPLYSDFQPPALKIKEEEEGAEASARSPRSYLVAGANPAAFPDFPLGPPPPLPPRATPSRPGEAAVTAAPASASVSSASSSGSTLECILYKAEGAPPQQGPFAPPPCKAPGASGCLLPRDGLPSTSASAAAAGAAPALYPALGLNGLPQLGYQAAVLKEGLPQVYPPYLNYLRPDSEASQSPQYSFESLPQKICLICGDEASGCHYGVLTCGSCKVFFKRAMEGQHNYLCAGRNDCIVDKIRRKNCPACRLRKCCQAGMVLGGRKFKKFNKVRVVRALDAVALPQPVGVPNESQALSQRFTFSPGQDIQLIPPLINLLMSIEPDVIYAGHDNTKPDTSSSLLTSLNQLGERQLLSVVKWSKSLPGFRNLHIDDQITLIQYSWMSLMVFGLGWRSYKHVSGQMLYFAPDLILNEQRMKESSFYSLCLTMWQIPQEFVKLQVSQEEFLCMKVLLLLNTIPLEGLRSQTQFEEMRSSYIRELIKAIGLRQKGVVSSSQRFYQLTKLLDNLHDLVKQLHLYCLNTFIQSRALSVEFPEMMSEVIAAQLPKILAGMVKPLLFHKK
# How it was run: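 Beta-lactamase reporter readout: ratio of cleaved (ch2) to uncleaved (ch1) substrate after 2 h room-temperature loading, following 16 h compound exposure at 37C. Cells were PR-UAS-bla HEK293T in 2% charcoal-stripped FBS medium. Viability was multiplexed by CellTiter-Glo.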
# [9] = molecular target: PGR (gene 5241) (UniProt P06401); test: TOX21_PR_BLA_Followup_Antagonist_ratio: Tox21 HEK293 Progesterone Receptor (PR) Antagonism Beta-lactamase Follow-Up Assay, Ratio (AID 2283934);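 further: PR-UAS-bla HEK293T cells stimulated with 1 nM R5020 agonist for 16 hr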
# How it was run: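 Readout is the blue/green (ch2/ch1) substrate cleavage ratio after 2 hours at room temperature, following 16 hr co-treatment of PR-bla HEK293T cells with compound and 1nM promegestone. Multiplexed CellTiter-Glo viability flags cytotoxicity; DMSO baseline.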
# [10] = TOX21_PR_BLA_Followup_Agonist_viability: Viability Assessment in the Tox21 HEK293 Progesterone Receptor (PR) Agonism Beta-lactamase Follow-Up Assay (AID 2283935);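 further: signal loss means lower viability so actives are cytotoxic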
# How it was run: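 Run multiplexed with the beta-lactamase FRET read, this endpoint measures ATP by CellTiter-Glo luminescence (30 min, room temperature). PR-UAS-bla HEK293T cells received compound 6 hr after plating and were then incubated 16 hr at 37C in 2% stripped serum.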
# [11] = TOX21_PR_BLA_Followup_Antagonist_viability: Viability Assessment in the Tox21 HEK293 Progesterone Receptor (PR) Antagonism Beta-lactamase Follow-Up Assay (AID 2283936);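 further: cells exposed to compound with R5020 agonist for 16 h; hits lower the luminescence signal meaning cytotoxicity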
# How it was run: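 PR-UAS-bla HEK293T cells in medium with 2% charcoal-stripped FBS were treated with compounds plus R5020 for 16 hr at 37C. After the beta-lactamase read, CellTiter-Glo was added to the same wells and luminescence read after 30 min at room temperature.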
# [12] = molecular target: PGR (gene 5241) (UniProt P06401); test: TOX21_PR_LUC_Followup_Agonist: Tox21 HEK293 Progesterone Receptor (PR) Agonism Luciferase Follow-Up Assay (AID 2283937; active means hit-call score of the fitted dose curve at least 0.9, where 1 is the maximum; inactive means score below 0.9)
# How it was run: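 Agonism scored as luciferase induction over DMSO, read by ONE-Glo after 30 min at RT. Compounds were incubated 16 h at 37C on HEK293-PR-A-luc cells (3,000/well, pre-plated 5 h) previously grown 5 days in charcoal-stripped serum.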
# [13] = molecular target: PGR (gene 5241) (UniProt P06401); test: TOX21_PR_LUC_Followup_Antagonist: Tox21 HEK293 Progesterone Receptor (PR) Antagonism Luciferase Follow-Up Assay (AID 2283938);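 further: curve fitted upward as signal gain over DMSO baseline despite antagonist label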
# How it was run: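 Luciferase reporter in HEK293-PR-A-luc cells: 16 h compound treatment at 37C, ONE-Glo luminescence detection, DMSO as negative control and baseline.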
# [14] = TOX21_PR_LUC_Followup_Antagonist_viability: Viability Assessment in the Tox21 HEK293 Progesterone Receptor (PR) Antagonism Luciferase Follow-Up Assay (AID 2283940)
# How it was run: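 Viability counter-readout: cellular ATP measured by luciferase luminescence after 16 h compound exposure at 37C of HEK293-PR-A-luc cells, which had been cultured in charcoal-stripped serum and seeded 5 h beforehand.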
# [15] = TOX21_PR_LUC_Followup_Agonist_viability: Viability Assessment in the Tox21 HEK293 Progesterone Receptor (PR) Agonism Luciferase Follow-Up Assay (AID 2283941);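 further: loss of signal means cytotoxicity so actives lower viability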
# How it was run: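 Cytotoxicity counter-readout in the PR-A luciferase reporter line HEK293, with 16 h compound exposure at 37C after cells were cultured in charcoal-stripped serum. Cellular ATP quantified by CellTiter-Glo luminescence.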
compound,measurement,setting,value
Nc1ccc(N=Nc2ccccc2)c(N)c1,outcome,[1],inactive
same,outcome,[2],inactive
same,outcome,[3],inactive
same,outcome,[4],inactive
same,outcome,[5],inactive
same,outcome,[6],inactive
same,outcome,[7],inactive
COC(=O)c1ccc(C(=O)O)cc1,outcome,[1],inactive
same,outcome,[2],inactive
same,outcome,[3],inactive
same,outcome,[4],inactive
same,outcome,[5],inactive
same,outcome,[6],inactive
same,outcome,[7],inactive
NCCCC[C@H](NC(=O)[C@@H]1CCCN1C(=O)[C@@H]1CSSC[C@H](N)C(=O)N[C@@H](Cc2ccc(O)cc2)C(=O)N[C@@H](Cc2ccccc2)C(=O)N[C@@H](CCC(N)=O)C(=O)N[C@@H](CC(N)=O)C(=O)N1)C(=O)NCC(N)=O,outcome,[1],inactive
same,outcome,[2],inactive
same,outcome,[3],inactive
same,outcome,[4],inactive
same,outcome,[5],inactive
same,outcome,[6],inactive
same,outcome,[7],inactive
CN1C(=O)OC(C)(C)C1=O,outcome,[1],inactive
same,outcome,[2],inactive
same,outcome,[3],inactive
same,outcome,[4],inactive
same,outcome,[5],inactive
same,outcome,[6],inactive
same,outcome,[7],inactive
CC(O)C(CO)C(C)O (configuration not stated),outcome,[1],inactive
same,outcome,[2],inactive
same,outcome,[3],inactive
same,outcome,[4],inactive
same,outcome,[5],inactive
same,outcome,[6],inactive
same,outcome,[7],inactive
CC(C)C[C@H](NC(=O)[C@H](Cc1ccccc1)NC(=O)c1cnccn1)B(O)O,AC50,[1],283 nM (active) and 357 nM (active)
same,AC50,[2],9.74 nM (active) and 12.9 nM (active)
same,AC50,[3],318 nM (active) and 262 nM (active)
same,AC50,[4],10.5 nM (active) and 14.1 nM (active)
same,AC50,[5],128 nM (active) and 150 nM (active)
same,AC50,[6],554 nM (active) and 442 nM (active)
same,AC50,[7],9.86 nM (active) and 13 nM (active)
same,outcome,[8],inactive
same,AC50,[9],168 nM (active)
same,outcome,[10],inactive
same,outcome,[11],inactive
same,outcome,[12],inactive
same,AC50,[13],71.7 nM (active)
same,outcome,[14],inactive
same,outcome,[15],inactive
C[C@]12CCC(=O)C=C1CC[C@@H]1[C@@H]2CC[C@@]2(C)[C@H]1CC[C@]2(O)C(=O)CO,outcome,[1],inactive
same,outcome,[2],inactive
same,outcome,[3],inactive
same,outcome,[4],inactive
same,outcome,[5],inactive
same,outcome,[6],inactive
same,outcome,[7],inactive
same,outcome,[9],inactive
same,outcome,[10],inactive
same,outcome,[11],inactive
same,outcome,[13],inactive
same,outcome,[14],inactive
same,outcome,[15],inactive
CCCCNc1cc(C(=O)O)cc(S(N)(=O)=O)c1Oc1ccccc1,outcome,[1],inactive
same,outcome,[2],inactive
same,outcome,[3],inactive
same,outcome,[4],inactive
same,outcome,[5],inactive
same,outcome,[6],inactive
same,outcome,[7],inactive
OCCCNc1ccccc1,outcome,[1],inactive
same,outcome,[2],inactive
same,outcome,[3],inactive
same,outcome,[4],inactive
same,outcome,[5],inactive
same,outcome,[6],inactive
same,outcome,[7],inactive
